The campaign covered roughly 5,500 compounds. About 2,000 (36%) were called active. Not shown: some 18% with an inconclusive outcome. No stated cut-off is given here; in the data, active means normalized growth mostly below about 0.91 (no sharp cut-off); inconclusive means no clear call, values can overlap the other calls; inactive means mostly above about 0.92. The list shows a part of the results.
Experiment: chemical genetic growth profiling, strain panel (AID 1159580);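 further: tested at 20 µM; growth read once vehicle control cultures reached saturation at 30 °C; 1 = growth at the plate median or of vehicle wells; lower values mean less growth of the strain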
Conditions: S. cerevisiae deletion strains, growth OD
[1] = locus YAR019C, strain CDC15, hits give low values
[2] = locus YBL105C, strain PKC1, hits give low values
[3] = locus YBR135W, strain CKS1, hits give low values
[4] = locus YBR136W, strain MEC1, hits give low values
[5] = locus YBR160W, strain CDC28, hits give low values
[6] = locus YDL017W, strain CDC7, hits give low values
[7] = locus YDL028C, strain MPS1, hits give low values
[8] = locus YDL101C, strain DUN1, hits give low values
[9] = locus YDL108W, strain KIN28, hits give low values
[10] = locus YDL214C, strain PRR2, hits give low values
[11] = locus YDR052C, strain DBF4, hits give low values
[12] = locus YDR054C, strain cdc34, hits give low values
[13] = locus YDR226W, strain ADK1, hits give low values
[14] = locus YDR477W, strain SNF1, hits give low values
[15] = locus YER123W, strain YCK3, hits give low values
[16] = locus YER133W, strain GLC7, hits give low values
[17] = locus YFL009W, strain cdc4, hits give low values
[18] = locus YFL029C, strain CAK1, hits give low values
[19] = locus YFR003C, strain YPI1, hits give low values
[20] = locus YFR019W, strain FAB1, hits give low values
[21] = locus YFR028C, strain CDC14, hits give low values
[22] = locus YGR040W, strain KSS1, hits give low values
[23] = locus YGR052W, strain FMP48, hits give low values
[24] = locus YGR092W, strain DBF2, hits give low values
[25] = locus YHR079C, strain IRE1, hits give low values
[26] = locus YHR082C, strain KSP1, hits give low values
[27] = locus YHR205W, strain SCH9, hits give low values
[28] = locus YIL147C, strain SLN1, hits give low values
[29] = locus YJL095W, strain BCK1, hits give low values
[30] = locus YJL157C, strain FAR1, hits give low values
[31] = locus YJR016C, strain ILV3, hits give low values
[32] = locus YJR066W, strain TOR1 (second series), hits give low values
[33] = locus YJR066W, strain TOR1, hits give low values
[34] = locus YKL048C, strain ELM1, hits give low values
[35] = locus YKL067W, strain YNK1, hits give low values
[36] = locus YKL101W, strain HSL1, hits give low values
[37] = locus YKL193C, strain SDS22, hits give low values
[38] = locus YKL203C, strain TOR2, hits give low values
[39] = locus YLR113W, strain HOG1, hits give low values
[40] = locus YLR133W, strain CKI1, hits give low values
[41] = locus YLR403W, strain SFP1, hits give low values
[42] = locus YML070W, strain DAK1, hits give low values
[43] = locus YMR001C, strain CDC5, hits give low values
[44] = locus YMR205C, strain PFK2 (second series), hits give low values
[45] = locus YMR277W, strain FCP1, hits give low values
[46] = locus YNL006W, strain LST8, hits give low values
[47] = locus YNL020C, strain ARK1, hits give low values
[48] = locus YNL161W, strain CBK1, hits give low values
[49] = locus YNL183C, strain NPR1, hits give low values
[50] = locus YNL207W, strain RIO2, hits give low values
[51] = locus YNL222W, strain SSU72, hits give low values
[52] = locus YNL307C, strain MCK1 (second series), hits give low values
[53] = locus YOL078W, strain AVO1, hits give low values
[54] = locus YOL136C, strain PFK27, hits give low values
[55] = locus YOR061W, strain CKA2, hits give low values
[56] = locus YOR119C, strain RIO1, hits give low values
[57] = locus YOR231W, strain MKK1, hits give low values
[58] = locus YOR329C, strain SCD5, hits give low values
[59] = locus YPL031C, strain PHO85, hits give low values
[60] = locus YPL153C, strain RAD53, hits give low values
[61] = locus YPL204W, strain HRR25, hits give low values
[62] = locus YPL209C, strain IPL1, hits give low values
[63] = locus YPL256C, strain CLN2, hits give low values
[64] = locus YPR025C, strain CCL1, hits give low values
[65] = locus YPR111W, strain DBF20, hits give low values
[66] = strain NNK1, hits give low values
[67] = strain TSCII, hits give low values

Measured: normalized growth

O=C(CSC1=NNC(c2ccccn2)S1)Nc1ccccc1 (stereo not drawn)
inactive: [1] 1 | [2] 0.998 | [3] 0.994 | [4] 1 | [5] 1 | [6] 1.01 | [7] 0.998 | [8] 0.997 | [9] 1 | locus YDL132W, strain cdc53, hits give low values 0.995 | [10] 0.984 | [11] 0.994 | [12] 1 | [13] 1 | [14] 0.971 | [15] 0.951 | [16] 0.962 | [17] 1 | [18] 0.998 | [19] 1.01 | [20] 0.966 | [21] 1 | [22] 0.976 | [23] 1.08 | [24] 0.929 | [25] 1.08 | [26] 1.27 | [27] 0.97 | [28] 1 | [29] 1.08 | locus YJL128C, strain PBS2, hits give low values 0.976 | [30] 0.934 | [31] 1 | [32] 0.942 | [33] 1.27 | [34] 0.949 | [35] 0.987 | [36] 0.981 | [37] 0.997 | [38] 1.03 | [39] 1.06 | [40] 0.933 | [41] 0.92 | [42] 0.966 | [43] 1 | [44] 0.955 | [45] 1 | [46] 1.02 | [47] 0.936 | [48] 0.999 | [49] 1.01 | [50] 0.995 | [51] 1 | [52] 0.949 | [53] 0.995 | [54] 0.967 | [55] 0.96 | [56] 0.973 | [57] 1.11 | [58] 1 | [59] 0.973 | [60] 0.955 | [61] 0.923 | [62] 1 | [63] 1.03 | [64] 0.999 | locus YPR106W, strain ISR1, hits give low values 1.01 | [65] 1.01 | [66] 0.995 | [67] 0.996

C#CCSC1=NNC(c2ccccn2)S1 (stereo not drawn)
active: [1] 0.583 | [8] 0.45 | [10] 0.163 | [12] 0.531 | [14] 0.136 | [15] 0.125 | [16] 0.162 | [17] 0.573 | [18] 0.517 | [20] 0.111 | [21] 0.763 | [22] 0.176 | [23] 0.175 | [24] 0.119 | locus YHR030C, strain SLT2, hits give low values 0.135 | [25] 0.122 | [26] 0.21 | [27] 0.123 | [29] 0.129 | [30] 0.119 | [31] 0.596 | [32] 0.124 | [33] 0.172 | [34] 0.262 | [35] 0.137 | [36] 0.173 | [37] 0.618 | [38] 0.153 | [39] 0.225 | [40] 0.152 | [41] 0.045 | [42] 0.12 | [43] 0.821 | [44] 0.167 | [45] 0.481 | [46] 0.892 | [47] 0.137 | [48] 0.738 | [49] 0.171 | [50] 0.811 | [51] 0.635 | [52] 0.151 | [53] 0.527 | [54] 0.13 | [55] 0.183 | [56] 0.139 | [57] 0.149 | [58] 0.855 | [59] 0.162 | [60] 0.126 | [61] 0.141 | [63] 0.149 | [66] 0.408 | [67] 0.541
inactive: [2] 0.945 | [3] 0.928 | [4] 0.924 | [5] 0.932 | [6] 0.947 | [7] 0.917 | [9] 0.932 | [11] 0.94 | [13] 0.975 | [19] 0.957 | [28] 0.932 | [62] 0.951 | [64] 0.931 | [65] 0.928

Reference: PubChem BioAssay AID1159580 (chemical genetic matrix, 2015)
